Screening results (PubChem BioAssay)
PfM18AAP inh-1: blocks P. falciparum M18 aspartyl aminopeptidase; recombinant PfM18AAP, H-Glu-NHMec fluorogenic cleavage; inhibition, % at 7.35 µM; 290,000 tested, 1.2% active; AID 1822;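 active = inhibition above the campaign mean inhibition over all tested compounds plus 3 SD, cut at about 28% in these data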
ALR H2O2 inh: human ALR oxidase inhibition via reduced H2O2. P55789. purified ALR, DTT oxidation, H2O2 HRP-luminol luminescence. inhibition, % (concentration not given with the values). 290,000 tested, 3.8% active;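 active = mean replicate inhibition above about 79%, with every replicate also reaching it, limit read from the data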
Target sequence (P55789 whole entry, looked up): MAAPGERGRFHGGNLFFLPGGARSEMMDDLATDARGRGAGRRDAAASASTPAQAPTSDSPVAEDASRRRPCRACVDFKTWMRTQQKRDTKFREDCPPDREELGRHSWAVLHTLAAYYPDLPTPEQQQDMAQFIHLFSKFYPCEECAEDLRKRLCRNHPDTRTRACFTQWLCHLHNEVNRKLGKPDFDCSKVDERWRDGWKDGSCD
Exocytosis inh: lytic granule exocytosis inhibition | TALL-104 LAMP-1 surface exposure, flow cytometry; cells stimulated with thapsigargin and PMA | inhibition, % at 10 µM | 360,000 tested, 0.66% active | AID 651702;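 active = inhibition above about 55%, limit read from the data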
JMJD2C inh: blocks human GASC-1 demethylase activity; AID 2099; 330,000 tested, 0.069% active; inhibition, % at 2.35 µM; GST-JMJD2C(1-420) H3K9me3 demethylation, DELFIA europium;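 active = more than half of a compound's replicate wells show inhibition beyond 50%, single wells judged on their own value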;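 note: signal counts dimethyl H3K9 product captured on neutravidin plate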
MIN6 prolif: induces beta-cell replication in MIN6 cells. MIN6 cells proliferation, ATPlite luminescence, 48 h; cells starved in 0.2% serum; 100% = growth in 10% serum. proliferation, % at 10 µM. 330,000 tested, 0.29% active. AID 2380;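 active = compounds whose signal lies at least 3.5 SD above the mean of all wells on their plate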
SMARCA2 act: activators of SMARCA2 function | MG213 cells, MMTV-luciferase reporter, dexamethasone, overnight | activation, % at 9.1 µM | 370,000 tested, 1% active | AID 652017; in the data active = activation above about 7.8%
PfM18AAP inh-2: PfM18AAP inhibition, confirmation; shares compounds with PfM18AAP inh-1; recombinant PfM18AAP, H-Glu-NHMec fluorogenic cleavage; inhibition, % at 7.35 µM; AID 2170; 2,400 tested, 28% active;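 active = mean inhibition over replicate wells above the hit cutoff set for the earlier primary screen, cut at about 29% in these data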
CTSL1 confirm: Cathepsin L (human) inhibition, confirmation | inhibition, % at 5.96 µM | AID 2178 | purified cathepsin L1, Z-Leu-Arg-MCA fluorescence | 2,400 tested, under 10 active | shares compounds with PfM18AAP inh-1;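 active = average inhibition across replicates above the hit cutoff set in the earlier primary screen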
Target sequence (P07711 whole entry, looked up): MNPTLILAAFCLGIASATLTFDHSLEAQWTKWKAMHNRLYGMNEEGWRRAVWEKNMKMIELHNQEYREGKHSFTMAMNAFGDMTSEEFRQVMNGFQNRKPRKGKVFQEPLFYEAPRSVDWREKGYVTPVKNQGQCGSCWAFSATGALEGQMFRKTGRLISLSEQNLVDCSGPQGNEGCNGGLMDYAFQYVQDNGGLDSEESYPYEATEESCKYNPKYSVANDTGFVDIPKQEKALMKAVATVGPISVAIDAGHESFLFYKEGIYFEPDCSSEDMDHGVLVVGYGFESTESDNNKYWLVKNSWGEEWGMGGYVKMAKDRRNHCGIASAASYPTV
Large screens that a line does not name were inactive (follow-up assays come after a bar, where shown). In the library only some 5.4% were active in any assay of this set; here they are far more common.

Oc1ccccc1N=Cc1c(O)ccc2oc3c(c12)CCCC3	PfM18AAP inh-1 39.1 (no result: ALR H2O2 inh) | PfM18AAP inh-2 inactive | CTSL1 confirm inactive
Cc1ccc(Cl)cc1NC(=O)Nn1cnnc1	PfM18AAP inh-1 76 | PfM18AAP inh-2 61 | CTSL1 confirm inactive
Cc1c(C(=O)NCc2n[nH]c(=S)n2-c2ccc(F)cc2)cccc1[N+](=O)[O-]	PfM18AAP inh-1 33 (no result: JMJD2C inh) | PfM18AAP inh-2 inactive | CTSL1 confirm inactive
CC(C)(C)OC(=O)N1CCC2CCN(S(=O)(=O)c3ccccc3)CC21 (configuration not stated)	none (no result: PfM18AAP inh-1, ALR H2O2 inh, Exocytosis inh, JMJD2C inh, MIN6 prolif)
Cn1c(=O)c2cc(NC(=S)NCc3ccccc3F)ccc2n1Cc1cccc(C(F)(F)F)c1	none (no result: PfM18AAP inh-1, ALR H2O2 inh, JMJD2C inh, MIN6 prolif)
COCCNC(=S)N(CCc1c(C)[nH]c2ccc(F)cc12)Cc1cccnc1	none
CCc1nnc(N/N=C/c2cc(Br)c(O)cc2O)n1N	PfM18AAP inh-1 62, ALR H2O2 inh 83, JMJD2C inh 58 | PfM18AAP inh-2 54 | CTSL1 confirm inactive
O=c1nc(/C=C/c2ccc(O)c(O)c2)oc2ccccc12	PfM18AAP inh-1 63 (no result: ALR H2O2 inh, MIN6 prolif, SMARCA2 act) | PfM18AAP inh-2 56 | CTSL1 confirm inactive
c1ccc2c(-c3nc4ccccc4[nH]3)cccc2c1	none (no result: PfM18AAP inh-1, ALR H2O2 inh, JMJD2C inh, MIN6 prolif)
Cc1ccc(S(=O)(=O)CCC(=O)NCc2ccc(Cl)cc2)cc1	none
C=CCNC(=S)NNC(=O)c1cc(O)ccc1O	PfM18AAP inh-1 39, ALR H2O2 inh 99 | PfM18AAP inh-2 29 | CTSL1 confirm inactive
Nc1nncn1C(=O)CCCN1C(=O)c2ccccc2C1=O	PfM18AAP inh-1 44 | PfM18AAP inh-2 47 | CTSL1 confirm inactive
Cc1ccc(/C=C2\SC(=S)N(/N=C/c3cc([N+](=O)[O-])ccc3O)C2=O)o1	PfM18AAP inh-1 40.2, ALR H2O2 inh 98.1 (no result: SMARCA2 act) | PfM18AAP inh-2 inactive | CTSL1 confirm inactive
COc1cc([N+](=O)[O-])ccc1-c1ccc(/C=N/NC(N)=O)o1	PfM18AAP inh-1 44 | PfM18AAP inh-2 inactive | CTSL1 confirm inactive
CCc1c(O)c(-c2ccccc2)c(=O)n(-c2ccccn2)c1-c1ccccc1	PfM18AAP inh-1 39 | PfM18AAP inh-2 inactive | CTSL1 confirm inactive
CCCCS(=O)(=O)N1C2=NC3=C(C(=O)N(CCOC)C3=O)C3N(C)c4ccccc4[C@]23C[C@H]1CO (some centres not stated)	none (no result: PfM18AAP inh-1, ALR H2O2 inh, Exocytosis inh, JMJD2C inh, MIN6 prolif)
C[C@H](c1ccccc1)N1C[C@@H](COCc2ccccc2)Oc2cccc(Oc3ccc(C(C)(C)C)cc3)c2S1(=O)=O	none (no result: PfM18AAP inh-1, ALR H2O2 inh, Exocytosis inh, JMJD2C inh, MIN6 prolif)
COc1ccc(Cl)cc1NC(=O)Nn1cnnc1	PfM18AAP inh-1 81 | PfM18AAP inh-2 74 | CTSL1 confirm inactive
O=C(NNC(=O)c1cccs1)Nc1cccc(Cl)c1	PfM18AAP inh-1 60 | PfM18AAP inh-2 inactive | CTSL1 confirm inactive
Cc1ccccc1CN1CCCCC(NC(=O)C2CCCCC2)C1=O (configuration not stated)	none (no result: PfM18AAP inh-1, ALR H2O2 inh, Exocytosis inh, JMJD2C inh, MIN6 prolif)
COC(=O)c1ccc(COc2ccc(/C=N/Nc3cccc(C(=O)O)c3)cc2)cc1	none
COC[C@@H]1CCCN1c1cccc2c1S(=O)(=O)N1CC[C@@H](C1)O2	none (no result: PfM18AAP inh-1, ALR H2O2 inh, Exocytosis inh, JMJD2C inh, MIN6 prolif)
Clc1ccc(N2N=C(c3cccs3)CC2c2ccco2)cc1 (configuration not stated)	none
CCN(CC)c1cccc(OC2=NS(=O)(=O)c3ccccc32)c1	PfM18AAP inh-1 36, ALR H2O2 inh 99 | PfM18AAP inh-2 inactive | CTSL1 confirm inactive
CCC(C)N(C(=O)c1ccc(CNC(=O)c2cccc(Br)c2)cc1)C(C)CC (configuration not stated)	none (no result: PfM18AAP inh-1, ALR H2O2 inh, Exocytosis inh, JMJD2C inh, MIN6 prolif)
CN1/C(=C\C(=O)CSc2cccc[n+]2[O-])C(C)(C)c2ccccc21	PfM18AAP inh-1 49 | PfM18AAP inh-2 inactive | CTSL1 confirm inactive
CCCc1cc(=O)[nH]c(=S)[nH]1	PfM18AAP inh-1 44 | PfM18AAP inh-2 inactive | CTSL1 confirm inactive
Clc1ccc(C2Nc3cccc4cccc(c34)N2)cc1Cl	PfM18AAP inh-1 36 | PfM18AAP inh-2 inactive | CTSL1 confirm inactive
O=C(CSc1ncn[nH]1)Nc1nc(-c2ccccc2)cs1	PfM18AAP inh-1 40.0 | PfM18AAP inh-2 46.0 | CTSL1 confirm inactive
O=C(NCc1n[nH]c(=S)n1-c1ccccc1)c1ccco1	none (no result: ALR H2O2 inh)
